The values that follow come from PubChem BioAssay AID1220 (Sanford-Burnham Center for Chemical Genomics, 2008).

SMILES strings stand for the structures. Among all 190,000 compounds or so, about 1,300 (0.68%) were called active. Cut-off read from the data, not from the text of the source: active = inhibition above about 50%; inactive = the rest. The list comes from a sample in which actives are over-represented; it also holds similar structures and randomly drawn compounds.

A word on the inhibition: it is the drop in the measured response relative to a control, in per cent.

Chain of Mannose-6-phosphate isomerase (Homo sapiens) (P34949 whole entry, looked up): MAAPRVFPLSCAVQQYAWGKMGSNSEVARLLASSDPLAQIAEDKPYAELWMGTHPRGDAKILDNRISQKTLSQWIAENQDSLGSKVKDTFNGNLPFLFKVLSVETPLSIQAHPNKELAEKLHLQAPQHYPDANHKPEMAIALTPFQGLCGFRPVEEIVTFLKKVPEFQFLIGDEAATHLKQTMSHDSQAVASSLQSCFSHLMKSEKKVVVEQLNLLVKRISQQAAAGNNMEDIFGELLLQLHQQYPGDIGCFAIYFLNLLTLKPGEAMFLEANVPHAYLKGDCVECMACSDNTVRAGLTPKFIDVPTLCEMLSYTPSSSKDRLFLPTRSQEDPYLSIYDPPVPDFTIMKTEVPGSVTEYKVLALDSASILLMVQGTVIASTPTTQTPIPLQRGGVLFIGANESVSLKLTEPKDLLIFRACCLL

This experiment addresses Mannose-6-phosphate isomerase (Homo sapiens) (UniProt P34949). The experiment is described as follows: MPI inhibition at elevated mannose 6-phosphate – biochemical, fluorescence intensity, high mannose 6-phosphate, primary screen (AID 1220). The conditions noted are these: recombinant PMI enzyme, coupled fluorescence intensity; at 20 µM; active compounds read high.
With `Nc1ccc(OCC(O)C[n+]2ccc(CCS(=O)(=O)[O-])cc2)cc1` (centres undefined), the inhibition was 53.8% (active). As for `c1ccc(-c2cc(-c3nc4ccccc4[nH]3)c3ccccc3n2)cc1`, the inhibition is 12.1% (inactive). For `O=C(O)C1=C[C@H](c2csc3ccccc23)C[C@H](OCCCCO)O1` the value was -1.5% (inactive); for `Cc1cccc(NCc2ccccc2O)c1C`, 25.8% (inactive).

For the molecule `Cc1nn(CC(=O)NCc2ccccc2F)c(C)c1[N+](=O)[O-]`, the inhibition was 2.2% (inactive). For `Cc1ccc(C2NC(=O)c3c(sc(C)c3C)N2)c(O)c1` (centres undefined) the value was -21.9% (inactive). Turning to `COc1cc(CNc2ccc(N3CCCC3)cc2)ccc1OCc1ccccc1`, the inhibition was 71.5% (active). For `CCOc1ccccc1N(CC(=O)NC1CCCCC1)C(=O)c1nsc(Cl)c1Cl`, the inhibition was 8.5% (inactive). For `O=C1c2ccccc2C(=O)N1CCSc1ncn[nH]1` the value was -12% (inactive); for `COC(=O)N/N=C/c1cc(Cl)c(OCc2ccc(F)cc2)c(OC)c1`, -6.1% (inactive); for `Cc1ccc(CN2CCN(/N=C/c3ccc(Cl)c([N+](=O)[O-])c3)CC2)cc1`, 15.3% (inactive). On to `CCNC(=S)Nc1cc(OC)c(NC(=O)c2ccco2)cc1OC`, for which the inhibition was 33.9% (inactive). For `CN1C=CC2=C(C#N)C(N)C(C#N)(C#N)[C@H](c3ccccc3)[C@H]2C1` (some centres undefined) the value was 61% (active); for `C#Cc1ccc([C@H]2C=C(C(=O)O)O[C@@H](OCc3ccc(CO)cc3)C2)cc1`, 9.9% (inactive); for `CN1CCN(C(=O)c2cc(-c3ccco3)on2)CC1`, -11% (inactive). For `CC(C)OC(=O)c1cc(NC(=S)Nc2ccc([N+](=O)[O-])cc2)cc(C(=O)OC(C)C)c1` the value was 4% (inactive). On to `CN(c1ccc(O)cc1)c1nc(-c2ccccc2)cs1`, for which the inhibition was 25.1% (inactive).

With `O=C(CCN1C(=O)c2ccccc2C1=O)N(CCO)Cc1ccccc1`, the inhibition is 0.1% (inactive). For `CCC12CN3CC(CC)(CN(C1)C3c1c(O)ccc3ccccc13)C2=O` (centres undefined), the inhibition is 27.9% (inactive). With `O=c1oc2ccccc2cc1-c1cn2ccccc2n1`, the inhibition is -4.7% (inactive). Turning to `COc1cc(Sc2ccc(C)cc2)c(OC)cc1N`, the inhibition is 67.2% (active).

On to `COc1ccc(OC)c(NS(=O)(=O)c2cc(OC)ccc2OC)c1`, for which the inhibition is 2.8% (inactive). In the case of `O=C(Cn1ccccc1=O)c1ccc(Cl)cc1`, the inhibition was -5.5% (inactive). Then `CC(=O)N1CCN(C2=Nc3cccc4cccc2c34)CC1`, with 52.4% (active). Then `CN1CCc2c(sc3c2C(=O)NC(c2ccccc2)N3)C1` (centres undefined), with 33% (inactive); and `CCOC(=O)N1CCC(NS(=O)(=O)c2ccc3c(c2)CCN3C(C)=O)CC1`, with 2.5% (inactive). Then `CCN(C(=O)COc1ccccc1[N+](=O)[O-])C1CCS(=O)(=O)C1` (centres undefined), with -4% (inactive). Turning to `N#CCCn1c(C2CCCCC2)nc2ccccc21`, the inhibition is -2.5% (inactive). For `CC(C)c1onc(C(=O)NCc2cccs2)c1[N+](=O)[O-]`, the inhibition was -6.7% (inactive). Then `Cc1cccc(/C=N/NC(=O)C(C)Nc2cccc3ccccc23)n1` (centres undefined), with -72.3% (inactive). For `O=C(C1CC1)N1CCc2cc(Br)cc(S(=O)(=O)NC3CCCCC3)c21` the value was 2.5% (inactive); for `C/C=C/CSc1nc2c(c(=O)[nH]c(=O)n2C)n1Cc1ccc(C)cc1`, 14% (inactive); for `Nc1cccnc1-n1nc(C(F)(F)F)cc1C(F)(F)F`, -0.6% (inactive). As for `CN(C)c1cccc2c(/C=N/O)ccc(N(C)C)c12`, the inhibition is 51.7% (active).

On to `CN1C=CC2=C(C#N)C(N)C(C#N)(C#N)C(c3ccccc3)C2C1` (centres undefined), for which the inhibition was 18.5% (inactive). In the case of `O=c1c2cc(Br)ccc2nc(-c2ccc([N+](=O)[O-])cc2)n1O`, the inhibition is -16.5% (inactive). Then `COc1ccc(CCN2C(=O)CC(NCc3ccc4c(c3)OCO4)C2=O)cc1OC` (centres undefined), with 51% (active). For `CC(C)c1ccc(/C=N/NC(=O)c2cccc(Cl)c2)cc1` the value was -5.5% (inactive); for `COc1ccccc1NC(=S)N1CCN(C(=O)c2ccco2)CC1`, -3% (inactive). Then `C=CCNC(=O)CN(c1ccccc1OCC)S(=O)(=O)c1ccc(C)cc1`, with 9.1% (inactive); and `COC(=O)CN1C(=O)C2(C(C#N)=C(N)Oc3c2c(C)nn3-c2ccccc2)c2ccccc21` (centres undefined), with 58.9% (active); and `COc1ccc(NC(=S)N(CCN2CCOCC2)Cc2cc3cc4c(cc3[nH]c2=O)OCO4)cc1`, with 14.7% (inactive).

Regarding `COc1cc(OC)c(/C=N/NC(=O)c2ccncc2)cc1Br`, the inhibition is -19.4% (inactive). `CCOc1cc(NC(=O)CCl)c(OCC)cc1NC(C)=O`: the inhibition was 20.4% (inactive).

Turning to `COc1cc2c(cc1OC)CN(C(=O)CSc1nnc(C)s1)CC2`, the inhibition was -13.4% (inactive). For the molecule `CCOC(=O)c1cn2ccc(C)cc2n1`, the inhibition is 10% (inactive).

Turning to `Cc1ccc(S(=O)(=O)/N=C2\C(=O)c3ccccc3C([O-])=C2n2cc[n+](CCC(C)C)c2)cc1`, the inhibition is 50.4% (active). On to `C#Cc1ccc([C@@H]2C=C(C(=O)O)O[C@H](OCc3ccc(CO)cc3)C2)cc1`, for which the inhibition was 0.7% (inactive). As to `O=c1oc(-c2cccs2)nc2ccc(Br)cc12`, the inhibition is -3% (inactive). Take `COc1ccc(OCC(=O)N/N=C/c2ccsc2)cc1`: the inhibition was 17.2% (inactive). For `C=CCN(CC=C)C(=S)Nc1ccc2nsnc2c1` the value was 55.3% (active); for `O=C(Nc1ccc(S(=O)(=O)Nc2ncccn2)cc1)C1COc2ccccc2O1` (centres undefined), 8.2% (inactive). With `CC(C)(C)/C(COc1ccccc1[N+](=O)[O-])=N/O`, the inhibition was 5.7% (inactive).

For `O=S(=O)(Cc1ccccc1)NCC1CCCN(Cc2ccc3nonc3c2)C1` (centres undefined), the inhibition is 7.4% (inactive). For `O=C(N/N=C\c1cccc([N+](=O)[O-])c1O)C1COc2ccccc2O1` (centres undefined), the inhibition was -15.4% (inactive). Then `COc1cc(N=c2ssnc2Cl)cc(OC)c1OC`, with 47.1% (inactive); and `Oc1cccc(/C=N/Nc2cc(N3CCCC3)nc(N3CCCC3)n2)c1`, with 59.8% (active); and `COc1ccc(OC)c(C2CC(=O)N3CN(c4cccc(Cl)c4)CSC3=C2C#N)c1` (centres undefined), with 35% (inactive). `CCc1cccc(NC(=O)Cn2cc(C=O)c3ccccc32)c1`: the inhibition was -9.7% (inactive). Turning to `N#CC1=C(N)SC(N)=C(C#N)C1c1c(Cl)cccc1Cl`, the inhibition was 6% (inactive). Then `COCCNC(=O)c1c(N)n(-c2ccccc2)c2nc3ccccc3nc12`, with 55.1% (active); and `CCOC(=O)C1=C2c3ccc4ccccc4c3CC(C)(C)N2C(=O)C1=O`, with 27.6% (inactive); and `CCC(=O)N(C1=C(NC(C)C)C(=O)c2ccccc2C1=O)C(C)C`, with 58.2% (active).

With `CC(=O)OCc1c(F)c(F)c(-n2nc(C)cc2C)c(F)c1F`, the inhibition was 1.5% (inactive).

For `Cc1ccc(NC(=S)Nc2ccc(S(=O)(=O)N3CCOCC3)cc2)cc1S(=O)(=O)N1CCOCC1`, the inhibition was -1.2% (inactive). For the molecule `Cc1c2cc(O)c(=O)cc-2oc2cc(O)c(O)cc12`, the inhibition is 28.8% (inactive).

Consider `CC(=O)N1CCN(C(=S)c2cccc([N+](=O)[O-])c2)CC1`, for which the inhibition was -0.6% (inactive).

For the molecule `CC(C)c1ccc(NC(=O)COc2ccccn2)cc1`, the inhibition is 4.4% (inactive). On to `CNC(=S)N(Cc1ccco1)Cc1cc2cc3c(cc2[nH]c1=O)OCCO3`, for which the inhibition was 52.2% (active). Then `COc1ccc(/C=N/Nc2nccnc2Cl)cc1`, with -6.9% (inactive).

With `Cc1cccc(C)c1NC(=S)/C(=C(\[O-])c1cccs1)[n+]1ccccc1`, the inhibition was 5.5% (inactive).

As for `COc1cc(OC)cc(C(=O)NCC2CCCO2)c1` (centres undefined), the inhibition was 12.6% (inactive). As for `O=C(CN1CCOCC1)Nc1ccc2c(c1)OCO2`, the inhibition is 4.7% (inactive). As to `O=C(O)/C(=C\c1ccc(Cl)c([N+](=O)[O-])c1)c1ccc(S(=O)(=O)N2CCCCC2)s1`, the inhibition was 57% (active).

Take `c1ccc(-c2csc3ncnc(NCCCN4CCOCC4)c23)cc1`: the inhibition is -16.3% (inactive). As to `CN(C)CCCN1C(=O)c2cccc3c(Br)ccc(c23)C1=O`, the inhibition was 52% (active).

As for `O=C(NCc1cccnc1)c1ccc(COc2cccc3ccccc23)o1`, the inhibition was 53.2% (active). In the case of `Cc1c2cnn(-c3ccccc3)c(=O)c2c(C)n1CCCC(=O)N1CCN(c2ncccn2)CC1`, the inhibition is -2.5% (inactive). On to `CCc1ccc(NC(=O)CO/N=C(\C)c2cc3ccccc3o2)cc1`, for which the inhibition was 45% (inactive). For `Oc1ccccc1C1=NCCNC(C(F)(F)F)=C1` the value was -3.4% (inactive).

For the molecule `O=C(NCC(=O)N1CCN(S(=O)(=O)c2cccs2)CC1)c1ccc(Cl)cc1`, the inhibition is 5.3% (inactive). For `CCn1nnnc1-c1ccc(OC)c(S(=O)(=O)Nc2ccc(C)c(C)c2)c1` the value was -3.8% (inactive). Then `COc1cc(OC)c(OC)cc1CN1CCN(Cc2ccc(SC)cc2)CC1`, with 10.2% (inactive).

`C/C(CC(=O)Nc1cccc(Cl)c1Cl)=N\NC(=O)c1ccccc1C`: the inhibition is 2.3% (inactive). For `CN(Cc1ccon1)C(=O)CC1C(=O)NCCN1CC(C)(C)C` (centres undefined) the value was 35.3% (inactive). In the case of `CC(NC(=O)COC(=O)Cc1ccccc1[N+](=O)[O-])c1ccccc1` (centres undefined), the inhibition is 51.3% (active). Turning to `CNc1oc(-c2ccc(Cl)cc2)nc1C#N`, the inhibition is 0.9% (inactive).

On to `COc1ccc2cc3[n+](cc2c1OC)CCc1cc2c(cc1-3)OCO2`, for which the inhibition is 33.7% (inactive). Then `COc1cc(NC(=O)NS(=O)(=O)c2ccc(C)cc2)cc(OC)c1`, with 41% (inactive). Then `COCCCNC(=S)Nc1ccccc1C`, with 15.8% (inactive); and `O=C(NCc1ccccc1)C1=C[C@@H](c2ccccc2)C[C@@H](OCc2ccc(CO)cc2)O1`, with 61.7% (active); and `Cc1nnc(C)c2c(C)n(C(c3ccccc3)c3ccccc3)c(C)c12`, with 8% (inactive). For `CCN(CC)c1ccc2ccc(=O)oc2c1`, the inhibition is 3.8% (inactive). For `Cc1ccc2nc(N3CCN(c4ccccc4F)CC3)c(C=O)c(=O)n2c1` the value was 19.9% (inactive); for `CCCCCCn1c(=O)[nH]c2nc3cc(N)c(C)cc3nc2c1=O`, 49.7% (inactive).

For the molecule `COc1cc(C(=O)O/N=C(\N)c2ccncc2)cc(OC)c1OC`, the inhibition was -11.7% (inactive). Then `CC(C)c1ccc2oc(-c3cc(N)ccc3O)nc2c1`, with -12.6% (inactive). Then `COc1cc(CNc2ccc(N3CCN(C(C)=O)CC3)cc2)ccc1OCc1ccc(F)cc1`, with 27% (inactive). For `Cc1csc(NC(=O)c2ccc(OCC3CCCO3)cc2)n1` (centres undefined) the value was 1.2% (inactive).
